Hits are enriched below; roughly 2.3% of the tested compounds scored in any of these assays.
Rpn11 block = inhibitors of human proteasome Rpn11; O00487; human 26S proteasome, Ub4-pepOG fluorescence polarization; 20S core pre-blocked with epoxomicin; inhibition, % at 20 µM; 0.59% of 360,000 active; AID 588493;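 active = inhibition at 20 µM, scaled to each plate's controls, above about 33%, limit read from the data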
TPT1 inh = C. albicans TPT1 enzyme inhibition; 0.81% of 300,000 active; AID 1962; recombinant caTPT1, FP RNA substrate dephosphorylation; inhibition, % at 5 µM;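 active = inhibition above the mean of all tested compounds plus 3 SD, set per screening campaign, cut at about 24% in these data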
IDE cell inh = inhibitors of human insulin-degrading enzyme in cells; P14735; HEK cells, FAbetaB cleavage, fluorescence polarization; inhibition, % at 5.59 µM; 0.41% of 320,000 active;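 active = percent inhibition above the average of all tested compounds plus 3 SD, set per screening campaign, cut at about 16% in these data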;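 note: IDE supplied by intact live HEK cells; FP after avidin binding of uncleaved biotin substrate so inhibition keeps polarization high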
Rin1 Abl inh = blocks binding of human Rin1 to Abl. P00519+Q13671. AID 588664. inhibition, % at 7.35 µM. 0.4% of 360,000 active. TR-FRET Rin1/Abl binding, biochemical; in the data active = inhibition above about 5%, passing the limit was not always enough
IDE cell activ = IDE (human) activation, cell-based. AID 493087. activation, % at 5.96 µM. P14735. 0.073% of 340,000 active. HEK cells, FAbeta-B cleavage, fluorescence polarization; 0% vehicle, 100% cell-free pure enzyme wells;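 active = activation above the mean of all tested compounds plus 3 SD, set per screening campaign, cut at about 17% in these data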
Calb FLC = C. albicans growth modulation with fluconazole. C. albicans CaCi-2 (fluconazole-resistant clinical isolate) + fluconazole, Alamar Blue growth, 48 h. 0.57% of 300,000 active. growth inhibition, % (no concentration beside the values). AID 1979;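 active = growth inhibition above about 58% in most replicates, limit read from the data, passing the limit was not always enough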;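 note: all wells also contain fluconazole at 8 µg/ml as a sub-toxic cotreatment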
Rin1 Abl conf = Rin1-Abl interaction inhibition confirmation. shares compounds with Rin1 Abl inh. TR-FRET Rin1-Abl binding, purified proteins. inhibition, % at 7.35 µM. 49% of 1,300 active
GFP quench = GFP fluorescence interference artifact | shares compounds with Rin1 Abl inh | inhibitors/quenchers counterscreen | inhibition, % at 6.75 µM | 8.5% of 1,300 active;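 note: ABL1-eGFP fusion protein alone without its partner RIN1-SBP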
GFP quench dose = GFP fluorescence interference dose response; 230 tested, under 10 active; IC50, µM; GFP fluorescence interference/quenching counterscreen; shares compounds with Rin1 Abl inh; call rule not given here;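 note: ABL1-eGFP fusion protein alone without its RIN1 binding partner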
Numbers stand for hits; – = inactive; · = no result shown; ! = repeats disagree. Cut-off read from the data, not from the text of the source, unless noted: active = inhibition above about 6.5%; inactive = the rest.

SMILES | Rpn11 block | TPT1 inh | IDE cell inh | Rin1 Abl inh | IDE cell activ | Calb FLC | Rin1 Abl conf | GFP quench | others
CC(C)(C)OC(=O)C[C@@H]1C/C=C\C[C@@H](CC(=O)NCCO)C(=O)NC[C@H](c2ccccc2)OC1=O | – | · | – | – | – | · | · | ·
CC(C)NC(=O)CC1C(=O)NCCN1CC(c1ccccc1)c1ccccc1 (stereo not drawn) | – | – | – | 8.7 | – | – | – | –
Cc1[nH]n(-c2ccccc2)c(=O)c1C(c1cccc([N+](=O)[O-])c1O)c1c(C)[nH]n(-c2ccccc2)c1=O | – | – | – | – | – | – | · | ·
Cc1ccc(CS/C(Nc2ccccc2C)=C(\C#N)C(=O)NCc2ccco2)c(C)c1 | – | – | – | 26 | – | – | – | –
COCCCN(Cc1ccco1)C(=O)Cn1ncc2c(=O)oc3ccc(C)cc3c21 | – | – | – | – | – | – | · | ·
O=C(COC(=O)CCS(=O)(=O)c1ccccc1)NNC(=O)c1ccc([N+](=O)[O-])cc1 | – | · | · | – | · | · | · | ·
CCOC(=O)c1ccc(NC(=O)COc2ccccc2OC)cc1 | – | – | – | – | – | – | · | ·
O=C(c1ccccc1)N(CCN1CCOCC1)C1(C(=O)Nc2ccccc2)CCCCC1 | – | – | – | 8.5 | – | – | – | –
CCOc1ccc(CCNC(=O)CN2C(=O)c3cccnc3Oc3ccc(Cl)cc32)cc1 | – | – | – | 26.5 | – | – | 24.3 | – | GFP quench dose=–
CC(=O)CSc1ccc(-c2nc3cc(C)c(C)cc3[nH]2)cn1 | – | – | – | – | – | – | · | ·
CN1CCN(c2nc3ccccc3nc2C(C#N)S(=O)(=O)c2ccccc2)CC1 (stereo not drawn) | · | – | – | · | · | – | · | ·
COc1ccc(CNC(=O)c2cccc3c(-c4cnn(C)c4)coc23)cc1OC | – | · | · | 12 | · | · | – | –
S=C(NCc1ccc2c(c1)OCO2)NC1CCN(Cc2ccccc2)CC1 | – | – | – | 10 | – | – | 11 | –
CC(NC(=O)c1ccc(F)cc1F)C1CC2CCC1C2 (stereo not drawn) | – | – | – | 8.1 | – | – | – | –
CCCN(CCC)S(=O)(=O)c1ccc(C(=O)NCc2ccc3c(c2)OCO3)cc1 | – | – | – | 6.3 | – | – | – | –
c1coc(CNc2ncnc3nc[nH]c23)c1 | – | – | – | – | – | – | · | ·
O=C(Nc1cccc(Cl)c1)Nc1cccc(C(=O)O)c1 | – | – | – | 5.9 | · | – | – | –
COc1ccc(C(NC(C)=O)c2cc(Cl)c3cccnc3c2O)cc1 (stereo not drawn) | – | – | – | 8.2 | – | – | 7.0 | –
CN(CC(=O)Nc1ccc(F)cc1)C(=O)c1cccc(NS(=O)(=O)c2ccccc2)c1 | – | · | – | – | – | · | · | ·
COc1ccc2nc3sc(C(=O)N4CCN(C)CC4)cc3cc2c1 | – | – | – | – | – | – | · | ·
CCc1nnc(NC(=O)c2ccc(OCc3c(C)noc3C)c(OC)c2)s1 | – | – | – | – | – | – | · | ·
CC(NC(=O)C(=O)c1cn(CC(=O)N2CCOCC2)c2ccccc12)c1ccccc1 (stereo not drawn) | – | – | – | 18.5 | – | – | – | –
Cc1cc(=O)oc2cc(OCC3CC(c4ccccc4)=NO3)ccc12 (stereo not drawn) | – | – | – | 11.2 | – | – | – | –
CC(=NNC(=O)c1cccc(S(=O)(=O)N2CCOCC2)c1)c1ccc(Cl)cc1 | – | · | – | – | – | · | · | ·
COCCNC(=O)c1cc2c3ccccc3n(C)c2s1 | – | – | – | 31 | – | – | 22 | – | GFP quench dose=–
SMILES | Rpn11 block | TPT1 inh | IDE cell inh | Rin1 Abl inh | IDE cell activ | Calb FLC | Rin1 Abl conf | GFP quench | others
Cc1ccc(S(=O)(=O)Nc2nc3ccccc3s2)cc1 | – | – | – | – | – | – | · | ·
CCOC(=O)CCCCC(=O)c1[nH]c(=O)[nH]c1C[n+]1ccc(C)cc1 | – | – | – | 23 | – | – | 30 | – | GFP quench dose=–
Cc1nc2ccccc2c(=O)n1/N=C/c1ccc(O)c(O)c1O | – | – | – | 27 | – | – | 15 | 23
O=c1[nH]c2cccc(Cl)c2c2ccccc12 | – | · | · | – | · | · | · | ·
Cc1cc(C)n(-c2cc(Cl)cc(Cl)c2)c(=O)c1C#N | – | – | – | 8.3 | – | – | – | –
CCOC(=O)CCCCC(=O)c1[nH]c(=O)[nH]c1CSc1nc(C)cc(=O)[nH]1 | – | – | – | 82 | – | – | 86 | – | GFP quench dose=–
CCCc1ncc(CN2CCC(C(=O)Nc3cccc(-c4cscn4)c3)CC2)cn1 | – | – | – | 36.5 | – | – | 19.1 | – | GFP quench dose=–
Cc1cc(O)ccc1N/C=C(\C#N)c1nc2ccccc2o1 | – | – | – | – | – | – | · | ·
COc1cccc(C2(O)CCN(C(=O)c3cccs3)CC2)c1 | – | – | – | 6.7 | – | – | – | –
CN=Cc1sc2ccccc2c1O | – | – | – | – | – | – | · | ·
COc1ccc(/C=C/C(=O)NCC(=O)n2nc(C)cc2C)cc1 | – | – | – | – | · | – | · | ·
CN=c1scc(C)n1/N=C/c1cc(Br)c(O)c(OC)c1 | – | – | – | – | – | – | · | ·
CC1(C(=O)NS(=O)(=O)c2ccccc2OC(F)(F)F)CCN1C(=O)c1ccccc1 (stereo not drawn) | – | · | · | – | · | · | · | ·
COc1ccc(C(=O)N2CCN(CCCc3ccccc3)CC2)cc1OC | – | – | – | – | – | · | · | ·
CN(C)c1ccc(CNC(=O)C2Cc3c(-c4cccc(C(N)=O)c4)ccnc3O2)cc1 (stereo not drawn) | – | · | · | 7.0 | · | · | 7.2 | –
COc1ccc(OC)c(/C=N\NC(=O)c2ccc(-c3ccccc3)cc2)c1 | – | · | · | – | – | – | · | ·
O=C(Nc1cccc(F)c1)c1cccnc1 | – | · | · | – | – | – | · | ·
C/C(=N\NC(=O)c1ccc2c(c1)OCCO2)c1ccccc1 | – | – | – | 6.5 | – | – | – | –
O=C(NCc1ccccc1F)C1CCCN1C(=O)Nc1ccccc1 (stereo not drawn) | – | – | – | – | – | – | · | ·
CCOc1ccccc1OCCCC(=O)ON=C(N)c1ccccc1 | – | · | – | – | – | · | · | ·
CN(Cc1ccccc1)S(=O)(=O)c1ccc(Cl)c(C(=O)N2CCC(C(N)=O)CC2)c1 | – | · | – | – | – | · | · | ·
CCOC(=O)C1=C(C)NC2=C(C(=O)CCC2)C1c1cccnc1 (stereo not drawn) | – | – | – | 11 | – | – | – | –
O=C(COc1ccc(-c2ccccc2)cc1)N1CCCC1 | – | – | – | – | – | – | · | ·
